# Screens deposited in PubChem by several laboratories.
# TNF death inh – TNF-alpha cell death inhibition in Jurkat FADD-/- cells; 220,000 tested, 0.068% active; activation (protection from cell death), % at 10 µM; Jurkat FADD-/- TNF necroptosis rescue, ATP luminescence, 24 h; 0 = TNF only, 100 = no-TNF cells;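 active means activation, meaning protection from cell death, of at least 50% relative to plate controls; inactive means activation below 50%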;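 further: necroptosis triggered by 40 ng/mL TNF-alpha added together with compound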
# Calb FLC – C. albicans growth modulation with fluconazole; C. albicans CaCi-2 (fluconazole-resistant clinical isolate) + fluconazole, Alamar Blue growth, 48 h; growth inhibition, % (no concentration beside the values); 300,000 tested, 0.57% active; AID 1979;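 active means growth inhibition above about 58% in most replicates, limit read from the data, passing the limit was not always enough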;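 further: all wells also contain fluconazole at 8 µg/ml as a sub-toxic cotreatment; 0% = median of DMSO wells and 100% = median of geldanamycin control wells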
# HIF activator – HIF pathway transcriptional activation. U2OS HRE-luciferase reporter, luminescence; normalized: DMSO 0%, desferrioxamine 100%. activation, % at 7.5 µM (by protocol). 300,000 tested, 0.32% active. AID 1910;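 active means mean activation of at least 10% of the iron chelator positive control signal, with at least half of replicates also reaching 10%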
# L929 necroptosis – L929 zVAD cell death inhibition | L929 zVAD necroptosis rescue, ATP luminescence, 24 h; with zVAD 60 µM | viability rescue, % at 10 µM | 220,000 tested, 0.38% active | AID 1377;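 active means activation, scaled between plate controls, above about 75%, limit read from the data; inactive means activation under that limit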;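 further: 0% = zVAD with DMSO and 100% = DMSO alone without zVAD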
# zVAD death conf – confirmed blocker of zVAD induced death in L929 cells. shares compounds with L929 necroptosis. L929 zVAD-induced necroptosis rescue, ATP luminescence, 24 h. activation (protection from necroptosis), % at 10 µM. 760 tested, 16% active. AID 463117;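 active means mean protection from necroptosis of at least 50% over duplicate tests; inactive means mean protection below 50%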;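 further: 0% = cells with zVAD alone and 100% = vehicle cells without zVAD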
# Active calls of the source: *; ? = inconclusive; nt = no result shown. Sampled rows, rich in hits. Any-hit rate of the full collection: about 1.1%.
SMILES,TNF death inh,Calb FLC,HIF activator,L929 necroptosis,zVAD death conf
CC(=O)c1c(C)[nH]c(C(=O)OCC(=O)Nc2ccc(Cl)c(S(=O)(=O)N(C)C)c2)c1C,-7.0,-22.3,0.4,79.7*,2.8
Cc1cc(C(=O)Cn2nc(C(=O)O)c3ccccc3c2=O)c(C)n1CCc1ccc(Cl)cc1,-3.5,28.3,0.5,77.9*,8.1
O=C(NC1CCSC1=O)c1ccc(Cl)cc1 (centres undefined),-1.3,8.3,-0.1,-0.5,nt
CN(C)C=NC(=O)/C(C#N)=C1\CCc2ccccc2N1,15.5,-1.2,-0.3,83.4*,6.0
CCN(CC)CCCNC(=O)c1cc(Sc2nnc(C)s2)nc2ccccc12,6.5,-1.2,0.0,78.5*,9.8
O=C1c2ccccc2C(=O)N1Cc1ccccc1F,nt,-7.4,-0.9,nt,nt
CC1=CC(=Nc2c(C)n(C)n(-c3ccccc3)c2=O)C=C(C)C1=O,-4.7,-3.5,-0.7,58.4,nt
O=C(CN1C(=O)C2C3C=CC(C4CC34)C2C1=O)Nc1cnc2ccccc2c1 (centres undefined),5.2,?,0.2,75.3*,0.4
COc1ccc(S(=O)(=O)n2nc(-c3cc(OC)c(OC)c(OC)c3)cc2N)cc1OC,-1.1,nt,nt,20.1,nt
COc1cc(NC(=O)c2cccs2)ccc1NC(=O)c1cc2ccccc2o1,1.0,39.1,-5.0,78.2*,0.7
Oc1ccc(-c2[nH]ncc2-c2cnn(-c3ccccc3)c2)c(O)c1,-3.0,6.5,0.2,78.7*,2.1
Cc1ccc(NC(=O)C(OC(=O)c2ccc(C=O)cc2)c2ccccc2)cc1Cl (centres undefined),3.0,24.5,-0.4,82.5*,18.9
Cc1ccc(CC(CC(=O)O)C(=O)NCc2ccccc2)cc1 (centres undefined),1.1,-4.7,-0.4,0.9,nt
O=c1ccnc2n1COCS2,1.4,7.9,-0.3,0.9,nt
O=C(CCl)Nc1ccc(N=Nc2ccccc2)cc1,0.9,-33.6,1.2,0.7,nt
S=C(N/N=C/c1ccccc1Cl)Nc1ccccc1,-3.2,-16.8,2.7,-0.3,nt
Cc1cc(C)n(-c2ccnc3cc(Cl)ccc23)n1,nt,4.9,-1.0,nt,nt
Nc1[nH]nc2ncc3cc4ccccc4nc3c12,-3.2,32.4,0.7,82.1*,37.0
COc1ccc(C(=O)Oc2c(CN3CCOCC3)cc(Cl)c3cccnc23)cc1OC,-12.3,1.3,-0.1,0.3,nt
COc1ccc2cc(C(=O)NCc3ccccc3)c(=Nc3ccc(C(=O)O)cc3)oc2c1,1.9,41.4,-0.6,75.6*,0.8
CCN1C(=NCCOC)N[C@@H](c2cccs2)C(C(=O)OC)=C1C,nt,-6.6,0.2,nt,nt
Cc1ccc(CCNC(=O)C2CCC(=O)N(CC3CCCCC3)C2)cc1 (centres undefined),nt,-1.9,-0.5,nt,nt
CCn1c(CNC(=O)c2cc(OC)c(OC)c(OC)c2)cc2ccccc21,nt,51.5,0.6,nt,nt
Cc1cnc(NC(=O)Nc2ccc(Cl)cc2)s1,-15.0,-18.0,4.3,78.3*,0.4
COc1ccc(CCNC(=O)C/C(C)=N/NC(=O)C(c2ccccc2)c2ccccc2)cc1OC,36.4,1.2,-0.4,80.3*,10.1
SMILES,TNF death inh,Calb FLC,HIF activator,L929 necroptosis,zVAD death conf
COc1ccc(/C=N/Nc2nc3ccccc3[nH]2)cc1OC,39.6,4.6,4.1,78.9*,48.7
O=C(Oc1c(-c2ccccc2)oc2ccccc2c1=O)c1ccccc1,-8.5,19.1,0.8,79.4*,1.7
CCOC(=O)C1CCN(C(=O)c2sccc2Cl)CC1,0.8,22.7,nt,1.8,nt
COc1ccc(/C=N/Nc2nc3ccccc3o2)cc1O,17.7,18.6,4.2,86.0*,48.9
COc1ccc(/C=N/Nc2nc3ccccc3s2)cc1O,59.0*,27.1,-4.1,78.7*,75.8*
O=C(Nc1nccs1)c1ccc(S(=O)(=O)N2CCOCC2)cc1,44.4,-12.1,-0.2,82.2*,68.2*
O=S(=O)(c1ccc(-c2ccon2)s1)N1CCN(CCN2CCOCC2)CC1,0.8,-4.4,-0.7,0.1,nt
C/C(=N\NC(=O)C1(C)NC(C)(C)Cc2ccccc21)c1ccccc1 (centres undefined),0.2,-2.7,-0.4,-1.9,nt
O=C(Nc1ccc(F)c(Cl)c1)Nc1ccc(Cl)cn1,0.9,-15.1,0.3,17.0,nt
CN(C)S(=O)(=O)c1ccc(NC(=O)c2cc3ccccc3o2)cc1,-1.4,-32.6,1.8,92.2*,3.8
O=C(CSc1nnc(-c2ccncc2)o1)N1CCCCCC1,0.0,16.3,?,76.0*,0.4
COC(=O)/C=C/COc1ccccc1[N+](=O)[O-],-0.7,4.3,2.7,0.5,nt
Cc1ccc(NCc2n[nH]c(=S)n2Cc2ccccc2)cc1Cl,-0.2,18.7,3.6,-0.1,nt
COc1ccccc1C(=O)n1nc(-c2cccnc2)nc1NCc1ccccc1,0.9,13.2,-0.5,76.9*,15.8
C/C(=N\NC(=O)c1nnn(-c2nonc2N)c1-c1ccc2c(c1)OCO2)c1ccccc1,nt,-1.1,0.5,nt,nt
Cc1ccc(C2CC(=O)NC(SCC(=O)Nc3nccs3)=C2C#N)cc1 (centres undefined),92.4*,-8.9,0.3,96.0*,84.7*
COc1cccc(NC(=O)COc2ccc(C)cc2)c1,-0.9,nt,nt,-0.6,nt
CCC(NC(=O)CCl)c1ccc(C)cc1 (centres undefined),18.6,5.2,-1.8,76.6*,1.5
COc1cccc(/C=N/NC(=O)CN2C(=O)NC3NC(=O)NC32)c1 (centres undefined),1.5,-4.7,-0.7,0.8,nt
O=C(Nc1ccccc1)N1N=CCC1c1ccccc1 (centres undefined),94.6*,-13.6,-0.2,84.9*,48.5
Cc1ccc2nc(=O)c(NNc3ccccc3)cnc2c1,0.4,-39.7,2.8,nt,nt
Cc1ccc(C(=O)Nc2cccc(C(F)(F)F)c2)cc1NC(=O)c1nccn1C,3.9,4.2,-0.1,81.8*,10.2
Oc1c(Br)cc(C2N=C(c3ccccc3)NO2)cc1Br (centres undefined),-0.1,4.2,3.2,80.0*,4.1
CC(C)n1cc(/C=N/Nc2ccc(C(=O)O)cc2)c2ccccc21,nt,-2.1,-10.3,nt,nt
O=C(CSc1nnnn1-c1ccc(O)cc1)Nc1ccc(N2CCOCC2)c(Cl)c1,4.7,-23.4,-0.6,75.5*,75.1*
SMILES,TNF death inh,Calb FLC,HIF activator,L929 necroptosis,zVAD death conf
CCC(=O)Nc1nnc(-c2ccccn2)o1,-2.1,-3.4,-20.8,1.1,nt
CN(CC1CCCO1)S(=O)(=O)c1ccc(C(=O)Nc2nccs2)cc1 (centres undefined),60.6*,3.0,278.7*,87.1*,102.8*
Oc1ccccc1N=Cc1c(O)ccc2oc3c(c12)CCCC3,-21.8,-12.4,-1.2,75.2*,2.2
CCN(CC)CCNC(=O)c1ccc2c(=O)n(CCc3ccccc3)c(=O)[nH]c2c1,-0.5,7.9,1.5,89.4*,18.8
CCN1CCN(Cc2nnc(-c3ccc(C)cc3)o2)CC1,nt,-15.3,1.6,nt,nt
O=C(CCc1nc(-c2ccccc2Cl)no1)NCCc1ccccc1,nt,-6.3,-0.5,nt,nt
NC(=S)NC(=O)/C=C/c1ccccc1,18.8,1.7,-0.2,83.2*,0.5
O=C(Oc1ccc(-c2cnc3ccccc3n2)cc1)c1cc([N+](=O)[O-])ccc1Cl,-1.3,-0.8,0.0,73.4,nt
CC(C)(C)c1ccc(-c2nc(C#N)c(NCc3cccnc3)o2)cc1,2.0,27.3,-3.0,78.3*,10.1
